This is one part of the list. A number with no mark means an inactive call. Active and inactive are the calls of the source.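 Rule for the calls: active = percent activation above the mean of DMSO-only control wells plus 3 SD of those wells (cut at about 18% in these data); inactive = the rest.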
Biological target: Neuropeptide Y receptor type 1 (Homo sapiens) (UniProt P25929)
Assay: human Y1 receptor agonism – cell-based, fluorescence, counter-screen for NPY-Y1 potentiator project, confirmation (AID 1697);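 note: cells challenged with isoproterenol plus Ro 20-1724 with no NPY in test wells; Y1 agonism lowers isoproterenol-driven cAMP and reduces probe fluorescence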
Conditions: HEK293 Y1-CNGC, membrane potential fluorescence, agonist mode; at 3.6 µM; active compounds read high

Neuropeptide Y receptor type 1 (Homo sapiens), sequence (P25929 whole entry, looked up): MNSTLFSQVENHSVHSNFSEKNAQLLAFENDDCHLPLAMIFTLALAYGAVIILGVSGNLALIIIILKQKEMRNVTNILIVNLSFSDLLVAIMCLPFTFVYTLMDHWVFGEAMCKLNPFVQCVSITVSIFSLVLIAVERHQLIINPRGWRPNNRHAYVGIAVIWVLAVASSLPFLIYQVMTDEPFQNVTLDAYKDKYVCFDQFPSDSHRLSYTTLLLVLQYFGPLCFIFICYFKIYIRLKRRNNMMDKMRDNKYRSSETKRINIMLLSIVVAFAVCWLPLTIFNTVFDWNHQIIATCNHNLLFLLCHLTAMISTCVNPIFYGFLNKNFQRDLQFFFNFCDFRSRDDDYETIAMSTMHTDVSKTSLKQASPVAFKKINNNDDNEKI

| Structure (SMILES) | activation |
| --- | --- |
| COC(=O)c1sc(-c2ccc(C(C)(C)C)cc2)cc1NC(=O)/C=C/C(=O)O | 26.9% (active) |
| O=C(Nc1ccc2c(c1)CCC2)c1cccc(S(=O)(=O)Nc2ccccc2Cl)c1 | 3.19% |
| CC1=C/C(=N\OS(=O)(=O)c2ccccc2)C=CC1=O | 14.2% |
| COC(=O)c1ccc(NC(=O)CN(c2ccc(C)cc2)S(=O)(=O)c2c(C)n[nH]c2C)cc1 | 45.3% (active) |
| CC(=O)c1ccc(NC(=O)C2CC(=O)Nc3nc4ccccc4n32)cc1 (stereo unspecified) | 38% (active) |
| O=[N+]([O-])c1cc(Cl)cc(/C=N/NC(=S)Nc2cc(S(=O)(=O)N3CCOCC3)ccc2Cl)c1O | 77% (active) |
| Cc1cccc(OCC(O)CN2CCN(CCN3C(=O)c4cccc5cccc(c45)C3=O)CC2)c1C (stereo unspecified) | 45.1% (active) |
| O=C1/C(=C/c2coc3ccc(O)cc3c2=O)SC(=S)N1c1ccccc1 | 16.8% |
| COCCn1nnnc1C(c1ccccc1Cl)N1CCN(c2ccccc2OC)CC1 (stereo unspecified) | -0.37% |
| Cc1ccccc1NCC(=O)N/N=C\c1ccc([N+](=O)[O-])s1 | 40% (active) |
| CSc1nc(-c2ccco2)nn1C(=O)c1ccccc1Cl | 28.5% (active) |
| N#Cc1ccc(C(=O)Nc2nc(-c3cccs3)c(C(=O)C(F)(F)F)s2)cc1 | -33.9% |
| O=C(Nc1ccccc1C(F)(F)F)c1cc(-c2ccc(O)cc2)on1 | 9.5% |
| CN1C(=O)c2ccccc2C(C(=O)NCCCN2CCCC2)C1c1c[nH]c2ccccc12 (stereo unspecified) | -3% |
| O=C(c1cccs1)N1CCN(C(=O)N2CCOCC2)CC1 | -8.38% |
| CCn1c2ccccc2c2cc(NC(=O)Nc3ccc([N+](=O)[O-])cc3C)ccc21 | 11.8% |

Reference: PubChem BioAssay AID1697 (The Scripps Research Institute Molecular Screening Center, 2009)
